Assay results as given in PubChem BioAssay AID2732 (Emory University Molecular Libraries Screening Center, 2010).
Among all 220,000 compounds or so, about 8,200 (3.7%) were called active. What follows is part of a selection rich in actives, with near analogues and random picks from the rest. A number with no mark means an inactive call.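 Rule for the calls: active = compounds that reduced the stress-induced luciferase reporter signal by more than about 70% of percent inhibition (limit read from the data); inactive = the rest.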

assay: blockers of ER-stress CHOP reporter expression – cell-based, unfolded protein response, luciferase reporter, primary screen (AID 2732); settings: CHO-K1 CHOP-promoter luciferase, tunicamycin-induced, 15-18 h; at 10 µM; stronger effect = higher value;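 note: 0% = tunicamycin plus vehicle and 100% = wells without tunicamycin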

Compound | inhibition
Cc1cccc(OCC(=O)NC(=S)Nc2ccccc2N2CCOCC2)c1 | 47.7%
O=[N+]([O-])c1ccc(N/N=C2/CCCCC2c2ccccn2)c([N+](=O)[O-])c1 (stereo unspecified) | 80.1% (active)
O=C(NNS(=O)(=O)Cc1ccccc1)c1ccc([N+](=O)[O-])cc1 | 0.23%
O=C(Nc1ccccc1)Nc1ccc(C(F)(F)F)cn1 | -1.82%
Cc1noc(C)c1-c1nc(CSc2ccc(Cl)cc2)no1 | 20.1%
Cn1nc(C(F)(F)F)cc1-c1ccc(/C=C(\C#N)C(=O)c2cccc(C(F)(F)F)c2)s1 | -6.02%
N#CCc1ccc(OC(=O)c2cccnc2)cc1 | 12.3%
Cn1c2ccccc2c(=O)c2c(=O)n(Cc3ccco3)c(COc3ccccc3)nc21 | -34.3%
Cc1ccc2nc(-c3cccc(Br)c3)cc(C(=O)Nn3cnnc3)c2c1 | 6.71%
COCCCNC(=O)C1CCN(c2ccc(N3CCOCC3)nn2)CC1 | -10.8%
COc1ccc(C(CCN(Cc2ccc(OC)c(OC)c2)C(=O)CCl)c2ccccc2)cc1 (stereo unspecified) | 106% (active)
CCN(CC)C(=O)CSC(Nc1cccc(F)c1)=C(C#N)C#N | -25.7%
O=c1c(-c2ccc(Cl)cc2)[n+]([O-])c2ccccc2n1OCc1nc2ccccc2[nH]1 | 11.1%
COC(=O)c1sccc1NC(=S)Nc1ccc(C)cc1 | 10.2%
Clc1ccc2nc(-c3ccccc3)nc(C(Cl)Cl)c2c1 | 75.6% (active)
C=CCNC(=S)NNC(=O)c1cc(Cl)ccc1OC | -7.01%
COc1cc(C2C(C#N)=C(C)NC3=C2C(=O)CC(C)(C)C3)ccc1O (stereo unspecified) | 49.1%
Cn1c(=O)c2c(nc(SCC(=O)Nc3ccccc3N3CCCCC3)n2C)n(C)c1=O | 21.7%
O=C(NC(Nc1nc2ccc([N+](=O)[O-])cc2s1)(C(F)(F)F)C(F)(F)F)c1ccccc1 | 106% (active)
O=C(Nc1ccccc1)C1CC(=O)n2c(nc3ccccc32)N1 (stereo unspecified) | 3.28%
COc1ccc2c(c1)c1ncn(Cc3ccccn3)c(=O)c1n2C | 18.8%
COC(=O)c1ccc(Oc2nc(Nc3ccc(F)cc3)nc(N3CCCC3)n2)cc1 | 73.6% (active)
OC(c1ccccc1)C(CN1CCOCC1)c1ccccc1 (stereo unspecified) | 9.34%
Cc1nnc(NC(=O)Nc2ccc(Cl)c(Cl)c2)s1 | 86.9% (active)

Compound | inhibition
COc1ccc(Nc2cc(Cl)ccc2C(=O)O)cn1 | 9.7%
Cc1cc(NC(=O)Nc2ccc(Cl)cc2)n(-c2ccccc2)n1 | 10.7%
COc1ccc(Cc2cc(-c3ccc(F)cc3)n[nH]c2=O)cc1 | 15.3%
COC(=O)C(C)Sc1nc2c(c(=O)n(C)c(=O)n2C)n1Cc1cccc(C)c1 (stereo unspecified) | 11.8%
CCOc1ccc(N2C(=O)CC(N(O)c3ccccc3)C2=O)cc1 (stereo unspecified) | -34%
CC(C)(C)n1cnnc1Sc1ccc([N+](=O)[O-])cn1 | 12.9%
Cc1[nH]n(C)c(=O)c1C(=O)c1c(-c2c(Cl)cccc2Cl)noc1C | -56.3%
O=C(Cn1cnc2cc([N+](=O)[O-])ccc2c1=O)NC(=O)NCc1ccccc1 | -6.05%
CCCCNc1nc2c(c(=O)n(C)c(=O)n2C)n1Cc1cccc(OC)c1 | 17.1%
O=C1NC(Nc2nc3ccccc3s2)(C(F)(F)F)C(=O)N1C1CCCCC1 (stereo unspecified) | 78.6% (active)
O=[N+]([O-])c1ccc(N=Cc2c(O)ccc3ccccc23)cc1 | 28.1%
Nc1ccc(Oc2ccc(Cl)cc2)cc1 | 33.6%
CCCCOC(=O)c1ccc(N2C(=O)CC(N3CCN(C/C=C/c4ccccc4)CC3)C2=O)cc1 (stereo unspecified) | 81.1% (active)
COc1c(O)cc2oc(-c3ccc(O)c(O)c3)cc(=O)c2c1O | -13.9%
COc1ccc(/C=C/C(=O)Nc2cccnc2)cc1OC | 2.86%
COc1ccc(-n2c(SCC(=O)Nc3sc4c(c3C#N)CCCC4)nnc2-c2ccc(O)cc2)cc1 | 106% (active)
Cc1ccsc1C(=O)OCC(=O)c1cc(C)n(CC2CCCO2)c1C (stereo unspecified) | 77.8% (active)
O=C(NCCc1c[nH]c2ccc(Cl)cc12)c1ccc([N+](=O)[O-])cc1 | -3.24%
O=[N+]([O-])c1cccc(C2=NCCS2)c1 | 5.31%
Cc1ccc(-n2[nH]c(C)c(/C=N/NC(=O)c3cccc([N+](=O)[O-])c3)c2=O)cc1C | 85.8% (active)
CCCCN1C(=O)/C(=C/C=C2/C=Cc3ccccc3N2CC)SC1=S | 70.5% (active)
Cc1ccc(C(=O)N2CCN(C3CCCCC3)CC2)s1 | 12.7%
CCOC(=O)c1ccc(N2C(=O)CC(N3CCC(C(=O)OCC)CC3)C2=O)cc1 (stereo unspecified) | 1.79%
COc1ccc2c(c1)C(C)=CC(C)(C)N2C(=O)CNCc1ccc2c(c1)OCO2 | 73.7% (active)

Compound | inhibition
NC(=O)c1sc2nc3c(c(-c4ccccc4)c2c1N)CCC3 | 70.9% (active)
Cc1cnc(NC(=O)c2ccccn2)s1 | 8.8%
CC(C)(C)c1cc(C(=O)NN)n(Cc2ccc(Cl)cc2Cl)n1 | -7.9%
Cc1ccc(Cc2nc(-c3cccc(C)c3)no2)cc1 | 83.2% (active)
Cc1n[nH]c(=S)n1/N=C/c1ccc(Br)o1 | 14.2%
S=C(NCCc1ccccc1)NCc1ccccc1Cl | 76.7% (active)
Cc1ccc(NC(=O)CSc2nnc(COc3ccccc3C)o2)cc1 | 39.4%
Cc1c(CCC(=O)O)c(=O)oc2cc3occ(-c4ccccc4)c3cc12 | 37.1%
Cc1c(NC(=O)C(=O)N/N=C/c2cccs2)c(=O)n(-c2ccccc2)n1C | 9.69%
Cc1ccc(C(=O)NNc2ncnc3ccccc23)cc1 | 3.67%
C=CCNC(=S)N1CCc2[nH]c3ccccc3c2C1 | 0.96%
Cn1ccc(NC(=O)Nc2ccc(Cl)cc2)n1 | -23.2%
COc1ccccc1N(C)S(=O)(=O)c1ccc(C(=O)NC2CCCCCC2)cc1 | 19.2%
O=C(Nc1nc2ccc(S(=O)(=O)N3CCCC3)cc2s1)C1CCCO1 (stereo unspecified) | 9.58%
OCCNc1nc2ccccc2n1-c1ncnc2sc3c(c12)CCC3 | 74.4% (active)
Cc1ccccc1N1CCN(Cc2nc(Cc3ccccc3F)no2)CC1 | -7.61%
CCCn1c(C(O)c2ccc(OCC)cc2)nc2ccccc21 (stereo unspecified) | 19%
COc1ccc(NC(=O)C2=C(C)NC(=O)NC2c2ccccc2[N+](=O)[O-])cc1 (stereo unspecified) | -5.78%
Cc1ccc(/C=N/NC(=O)CN2CCN(Cc3ccccc3)CC2)s1 | 13.5%
CCOCCn1c(-c2ccccc2)nc2ccccc21 | 5.67%
COc1ccc(CCNS(=O)(=O)c2cccc3cccnc23)cc1OC | 0.78%
COc1cccc(C(=O)n2ccc(-c3cccs3)n2)c1 | 17.3%
CCOC(=O)C1=C(CN2CCc3ccccc32)NC(=O)NC1c1cccc([N+](=O)[O-])c1 (stereo unspecified) | 60.9%
Cc1ccc(SCCC(=O)Nc2cc(C)on2)cc1 | 20.7%

Compound | inhibition
O=S(=O)(NCc1ccco1)c1cnc(Cl)c(Cl)c1 | -45.5%
CC(C)(C)c1cc(NC(=O)NN2CCOCC2)nn1-c1c(Cl)cc(Cl)cc1Cl | 11.2%
[O-][N+]12CCCCC1CCCC2CO (stereo unspecified) | -6.34%
COc1ccc(NC(=O)Nc2ccc3nsnc3c2)cc1 | 4.53%
NC(=O)c1ccc(-c2csnn2)cc1 | 9.46%
O=C(COc1ccc(/C=N/NC(=O)c2ccc(O)cc2)cc1)Nc1ccc([N+](=O)[O-])cc1 | 0.44%
Cc1cc(Nc2ccc(N3CCOCC3)cc2)c2cccc(C)c2n1 | -27.9%
Cc1nnc(C)c2c(C)n(N)c(C)c12 | 13.9%
CCc1ccc2c(c1)C(c1ccc([N+](=O)[O-])cc1)=NNC(c1ccccc1)=N2 | 93.7% (active)
S=C(NCCc1ccccc1)Nc1ccccc1 | -23.1%
CCCCC(CCC(=O)Nc1ccc(C(=O)OCC)cc1)C(=O)O (stereo unspecified) | 14.7%
COC(=O)C1=C(C)N(C)C(=S)NC1c1ccccc1 (stereo unspecified) | -6.17%
Cc1ccc(N/C(N)=N/c2nc(C(F)(F)F)cc(C(F)(F)F)n2)cc1 | 92.5% (active)
CCOC(=O)c1c(NC(=S)NC)sc2c1CCCC2 | 14.4%
O=C(CC12CC3CC(CC(C3)C1)C2)Nc1ccc2c(c1)COC2=O | 69.7%
CCN1CCN(c2nc(Nc3cccc(F)c3)nc(N)c2[N+](=O)[O-])CC1 | 3.99%
COc1ccc(C)cc1-n1nnnc1SCc1nc2ccccc2c(=O)[nH]1 | 12.6%
Cc1nc(COc2cccc(Cl)c2)sc1C(=O)/C=C/N(C)C | -1.3%
FC(F)(F)c1cccc(NC(=S)Nc2cccc(Cl)c2)c1 | 87.2% (active)
Cc1cc(-n2cnc(-c3cn(C)nc3C)n2)no1 | -11.3%
C=C1CCN([C@H](C(=O)NCc2cc(OC)c(OC)c(OC)c2)C(C)C)S(=O)(=O)c2ccccc21 | -3.31%
CC1(C)C2CCC1(C)C(OC(=O)CCn1ccnc1)C2 (stereo unspecified) | 4.53%
CCOC(=O)Cn1c(-c2cccnc2Cl)nc2ccccc21 | -1.12%
Cc1ccc(C2=Nc3c(ccc4ccccc34)C(c3ccncc3)=NN2)cc1 | 64.5%
